# Results taken from publication PMC7862700, “An all-to-all approach to the identification of sequence-specific readers for epigenetic DNA modifications on cytosine”.
# Columns and labels:
# Experiment in all cases: DAPPL (digital affinity profiling via proximity ligation, sequencing); 10 mM Tris-HCl pH 7.5, 50 mM NaCl, 1 mM DTT, 4% glycerol, room temperature, 30 min; GST-TFs on glutathione beads, 16-mer random dsDNA library, 0.1% formaldehyde crosslink after washing; high values mean tight binding
# FLI1 = molecular target: T1, FLI1 (Homo sapiens, UniProt Q01543 1-452); conditions: protein: recombinant; tags: N-terminal GST; dsDNA, one strand shown
# T1 sequence: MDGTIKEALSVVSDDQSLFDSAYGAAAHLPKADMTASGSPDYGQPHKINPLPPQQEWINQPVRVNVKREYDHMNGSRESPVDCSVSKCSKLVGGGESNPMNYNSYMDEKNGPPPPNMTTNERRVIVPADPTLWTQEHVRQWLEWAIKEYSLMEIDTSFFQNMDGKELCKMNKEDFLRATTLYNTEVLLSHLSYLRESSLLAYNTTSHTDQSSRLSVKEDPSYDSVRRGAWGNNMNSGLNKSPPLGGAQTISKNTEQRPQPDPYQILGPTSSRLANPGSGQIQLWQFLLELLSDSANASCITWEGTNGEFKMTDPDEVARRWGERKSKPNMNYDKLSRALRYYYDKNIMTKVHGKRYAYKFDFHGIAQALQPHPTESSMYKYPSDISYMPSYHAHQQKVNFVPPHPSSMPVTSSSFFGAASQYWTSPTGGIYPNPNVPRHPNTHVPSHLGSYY
# Method in brief: (§1)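 Sequencing on an Illumina NextSeq500 followed washing, crosslinking with 0.1% formaldehyde, proximity ligation (BsaI/T4 ligase, 1 h, 37 °C) and PCR amplification of pools that had been incubated for 30 min at room temperature with 200 nmole of a random double-stranded 16-mer DNA library in Tris/NaCl/DTT/glycerol buffer. Each pool held DNA-barcoded human transcription factors, expressed in yeast as GST fusions and captured on glutathione beads, plus a tag-only sample. Binding signal is a hexamer's read frequency for a factor divided by its frequency in the tag-only sample.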
# ELK1 = molecular target: T2, ELK1 (Homo sapiens, UniProt P19419 1-428); conditions: protein: recombinant; tags: N-terminal GST; dsDNA, one strand shown
# T2 sequence: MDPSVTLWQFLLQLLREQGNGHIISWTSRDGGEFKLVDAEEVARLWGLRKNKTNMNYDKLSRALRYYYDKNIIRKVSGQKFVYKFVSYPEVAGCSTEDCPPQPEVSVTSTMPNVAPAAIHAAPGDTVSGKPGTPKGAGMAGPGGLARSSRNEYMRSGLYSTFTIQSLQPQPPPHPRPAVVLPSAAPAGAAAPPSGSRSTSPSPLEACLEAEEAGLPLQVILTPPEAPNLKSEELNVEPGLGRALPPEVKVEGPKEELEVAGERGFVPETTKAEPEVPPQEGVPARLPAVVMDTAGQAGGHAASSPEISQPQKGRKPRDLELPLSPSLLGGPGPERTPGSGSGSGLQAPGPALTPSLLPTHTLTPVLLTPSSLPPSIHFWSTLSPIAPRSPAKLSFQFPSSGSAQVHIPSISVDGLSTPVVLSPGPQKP
# Method in brief: as §1
# GABPA = molecular target: T3, GABPA (Homo sapiens, UniProt Q06546 1-454); conditions: protein: recombinant; tags: N-terminal GST; dsDNA, one strand shown
# T3 sequence: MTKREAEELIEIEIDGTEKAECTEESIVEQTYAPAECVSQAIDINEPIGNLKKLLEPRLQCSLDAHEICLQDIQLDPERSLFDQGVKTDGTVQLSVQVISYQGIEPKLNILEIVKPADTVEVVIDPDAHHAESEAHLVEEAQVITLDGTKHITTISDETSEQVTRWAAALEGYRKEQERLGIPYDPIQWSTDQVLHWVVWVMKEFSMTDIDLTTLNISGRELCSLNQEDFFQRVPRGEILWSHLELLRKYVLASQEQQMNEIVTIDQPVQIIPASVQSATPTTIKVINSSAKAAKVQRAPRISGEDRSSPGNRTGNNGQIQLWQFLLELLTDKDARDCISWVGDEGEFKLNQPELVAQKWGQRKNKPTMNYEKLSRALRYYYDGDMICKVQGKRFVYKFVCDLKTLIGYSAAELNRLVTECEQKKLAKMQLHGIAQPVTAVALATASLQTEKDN
# Method in brief: as §1
# ERG = molecular target: T4, ERG (Homo sapiens, UniProt P11308 1-479); conditions: protein: recombinant; tags: N-terminal GST; dsDNA, one strand shown
# T4 sequence: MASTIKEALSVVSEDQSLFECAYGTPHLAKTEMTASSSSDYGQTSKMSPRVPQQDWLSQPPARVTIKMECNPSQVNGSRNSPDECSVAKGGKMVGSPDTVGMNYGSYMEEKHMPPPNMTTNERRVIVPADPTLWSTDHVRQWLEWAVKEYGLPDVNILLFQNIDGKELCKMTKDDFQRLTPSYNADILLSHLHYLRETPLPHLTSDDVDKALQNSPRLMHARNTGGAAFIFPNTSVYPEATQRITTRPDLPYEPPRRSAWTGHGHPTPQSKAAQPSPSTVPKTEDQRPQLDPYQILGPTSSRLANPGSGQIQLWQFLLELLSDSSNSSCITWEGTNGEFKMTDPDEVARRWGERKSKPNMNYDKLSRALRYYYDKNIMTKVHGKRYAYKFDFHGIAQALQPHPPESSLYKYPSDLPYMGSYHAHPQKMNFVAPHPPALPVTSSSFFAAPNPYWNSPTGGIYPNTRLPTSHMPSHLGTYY
# Method in brief: as §1
# ELF1 = ELF1 (Homo sapiens, UniProt P32519 1-619); conditions: protein: recombinant; tags: N-terminal GST; dsDNA, one strand shown
# ELF1, sequence (P32519 whole entry): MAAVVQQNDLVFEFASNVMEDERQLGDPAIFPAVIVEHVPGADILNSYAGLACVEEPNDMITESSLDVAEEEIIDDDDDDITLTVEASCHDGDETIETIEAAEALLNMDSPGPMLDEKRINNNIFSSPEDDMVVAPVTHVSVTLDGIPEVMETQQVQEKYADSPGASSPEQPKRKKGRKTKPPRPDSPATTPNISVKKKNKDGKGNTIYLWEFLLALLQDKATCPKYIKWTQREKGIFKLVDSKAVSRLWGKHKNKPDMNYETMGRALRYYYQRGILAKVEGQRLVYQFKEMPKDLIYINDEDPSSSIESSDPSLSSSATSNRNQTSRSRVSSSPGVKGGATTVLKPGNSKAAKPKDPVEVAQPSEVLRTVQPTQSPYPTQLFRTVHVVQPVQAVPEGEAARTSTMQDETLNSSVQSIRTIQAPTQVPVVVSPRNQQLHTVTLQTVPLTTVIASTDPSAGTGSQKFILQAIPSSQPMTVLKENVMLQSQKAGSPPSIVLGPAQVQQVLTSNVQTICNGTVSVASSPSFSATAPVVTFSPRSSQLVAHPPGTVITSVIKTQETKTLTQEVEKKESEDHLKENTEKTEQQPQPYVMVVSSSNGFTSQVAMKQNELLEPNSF
# Method in brief: as §1
# EHF = molecular target: T5, EHF (Homo sapiens, UniProt Q9NZC4 1-300); conditions: protein: recombinant; tags: N-terminal GST; dsDNA, one strand shown
# T5 sequence: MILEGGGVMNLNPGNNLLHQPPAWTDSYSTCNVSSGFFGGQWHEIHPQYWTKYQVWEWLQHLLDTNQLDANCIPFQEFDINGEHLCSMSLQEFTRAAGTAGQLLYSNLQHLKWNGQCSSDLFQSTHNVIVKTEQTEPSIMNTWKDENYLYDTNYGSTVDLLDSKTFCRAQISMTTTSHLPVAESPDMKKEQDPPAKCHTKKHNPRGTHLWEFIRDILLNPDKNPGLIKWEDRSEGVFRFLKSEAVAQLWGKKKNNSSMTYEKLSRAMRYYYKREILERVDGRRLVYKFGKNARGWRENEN
# Method in brief: as §1
# SPI1 = SPI1 (Homo sapiens, UniProt P17947 1-270); conditions: protein: recombinant; tags: N-terminal GST; dsDNA, one strand shown
# Method in brief: as §1
# SPIB = SPIB (Homo sapiens, UniProt Q01892 1-262); conditions: protein: recombinant; tags: N-terminal GST; dsDNA, one strand shown
# SPIB, sequence (Q01892 whole entry): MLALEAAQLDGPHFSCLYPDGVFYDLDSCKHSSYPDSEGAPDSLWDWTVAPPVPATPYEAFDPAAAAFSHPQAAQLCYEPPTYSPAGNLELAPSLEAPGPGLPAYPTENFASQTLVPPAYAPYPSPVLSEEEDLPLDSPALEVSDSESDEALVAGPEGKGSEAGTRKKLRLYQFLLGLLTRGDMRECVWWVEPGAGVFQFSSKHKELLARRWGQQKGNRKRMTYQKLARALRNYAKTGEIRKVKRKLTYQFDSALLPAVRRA
# Method in brief: as §1
# ELK3 = molecular target: T6, ELK3 (Homo sapiens, UniProt P41970 1-407); conditions: protein: recombinant; tags: N-terminal GST; dsDNA, one strand shown
# T6 sequence: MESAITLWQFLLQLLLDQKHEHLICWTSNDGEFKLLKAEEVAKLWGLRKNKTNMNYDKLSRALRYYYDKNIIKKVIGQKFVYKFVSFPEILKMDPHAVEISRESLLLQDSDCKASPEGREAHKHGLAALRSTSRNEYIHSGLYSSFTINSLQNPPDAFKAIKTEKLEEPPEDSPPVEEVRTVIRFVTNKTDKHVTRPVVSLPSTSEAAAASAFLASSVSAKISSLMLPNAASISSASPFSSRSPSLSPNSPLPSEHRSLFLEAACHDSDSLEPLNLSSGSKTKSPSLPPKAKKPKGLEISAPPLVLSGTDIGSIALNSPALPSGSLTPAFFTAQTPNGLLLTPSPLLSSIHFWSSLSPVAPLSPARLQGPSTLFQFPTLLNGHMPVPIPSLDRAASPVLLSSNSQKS
# Method in brief: as §1
# FEV = molecular target: T7, FEV (Homo sapiens, UniProt Q99581 1-238); conditions: protein: recombinant; tags: N-terminal GST; dsDNA, one strand shown
# T7 sequence: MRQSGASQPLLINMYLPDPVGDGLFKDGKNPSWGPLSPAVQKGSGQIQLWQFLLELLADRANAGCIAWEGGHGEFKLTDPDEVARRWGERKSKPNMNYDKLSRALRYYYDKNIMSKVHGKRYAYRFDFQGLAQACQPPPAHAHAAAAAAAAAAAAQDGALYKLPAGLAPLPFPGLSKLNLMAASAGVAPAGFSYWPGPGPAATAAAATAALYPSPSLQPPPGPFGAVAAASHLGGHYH
# Method in brief: as §1
# ETV5 = ETV5 (Homo sapiens, UniProt P41161 1-510); conditions: protein: recombinant; tags: N-terminal GST; dsDNA, one strand shown
# ETV5, sequence (P41161 whole entry): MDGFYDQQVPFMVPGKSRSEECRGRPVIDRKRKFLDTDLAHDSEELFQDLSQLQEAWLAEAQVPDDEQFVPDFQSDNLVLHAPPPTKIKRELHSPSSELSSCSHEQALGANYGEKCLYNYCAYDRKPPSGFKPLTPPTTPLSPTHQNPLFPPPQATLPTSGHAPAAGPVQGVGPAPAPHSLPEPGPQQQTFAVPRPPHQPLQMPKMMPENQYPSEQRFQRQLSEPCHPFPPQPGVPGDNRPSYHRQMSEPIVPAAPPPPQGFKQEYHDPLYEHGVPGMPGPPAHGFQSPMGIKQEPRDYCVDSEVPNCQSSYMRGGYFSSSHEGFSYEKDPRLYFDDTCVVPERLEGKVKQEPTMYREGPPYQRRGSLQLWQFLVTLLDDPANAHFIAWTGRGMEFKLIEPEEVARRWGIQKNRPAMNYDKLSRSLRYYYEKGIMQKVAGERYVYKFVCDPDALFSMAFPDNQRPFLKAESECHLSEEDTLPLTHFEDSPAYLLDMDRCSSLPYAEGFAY
# Method in brief: as §1
# HSF1 = HSF1 (Homo sapiens, UniProt Q00613 1-529); conditions: protein: recombinant; tags: N-terminal GST; chain copies: 3; dsDNA, one strand shown
# HSF1, sequence (Q00613 whole entry): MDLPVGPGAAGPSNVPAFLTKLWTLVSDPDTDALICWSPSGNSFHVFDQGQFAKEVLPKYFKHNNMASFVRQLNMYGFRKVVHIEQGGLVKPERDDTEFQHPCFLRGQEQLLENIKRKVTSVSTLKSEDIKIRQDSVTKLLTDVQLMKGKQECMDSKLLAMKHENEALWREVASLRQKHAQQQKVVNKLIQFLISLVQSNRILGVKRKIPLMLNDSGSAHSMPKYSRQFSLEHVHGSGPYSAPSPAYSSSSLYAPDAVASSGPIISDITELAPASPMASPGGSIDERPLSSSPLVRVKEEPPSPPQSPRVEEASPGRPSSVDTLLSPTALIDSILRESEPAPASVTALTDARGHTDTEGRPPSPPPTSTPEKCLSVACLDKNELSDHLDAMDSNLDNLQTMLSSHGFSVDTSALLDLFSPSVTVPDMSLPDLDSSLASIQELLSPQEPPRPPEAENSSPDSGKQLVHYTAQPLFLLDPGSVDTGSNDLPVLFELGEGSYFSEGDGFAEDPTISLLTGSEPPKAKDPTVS
# Method in brief: as §1
# SPIC = molecular target: T8, SPIC (Homo sapiens, UniProt Q8N5J4 1-248); conditions: protein: recombinant; tags: N-terminal GST; dsDNA, one strand shown
# T8 sequence: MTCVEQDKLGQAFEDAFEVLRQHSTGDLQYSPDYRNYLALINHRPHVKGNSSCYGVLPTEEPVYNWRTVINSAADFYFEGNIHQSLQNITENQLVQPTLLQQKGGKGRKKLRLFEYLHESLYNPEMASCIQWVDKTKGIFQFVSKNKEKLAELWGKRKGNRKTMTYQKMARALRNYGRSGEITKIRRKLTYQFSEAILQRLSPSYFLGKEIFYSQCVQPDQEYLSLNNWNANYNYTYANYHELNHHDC
# Method in brief: as §1
# ELF4 = ELF4 (Homo sapiens, UniProt Q99607 1-663); conditions: protein: recombinant; tags: N-terminal GST; dsDNA, one strand shown
# ELF4, sequence (Q99607 whole entry): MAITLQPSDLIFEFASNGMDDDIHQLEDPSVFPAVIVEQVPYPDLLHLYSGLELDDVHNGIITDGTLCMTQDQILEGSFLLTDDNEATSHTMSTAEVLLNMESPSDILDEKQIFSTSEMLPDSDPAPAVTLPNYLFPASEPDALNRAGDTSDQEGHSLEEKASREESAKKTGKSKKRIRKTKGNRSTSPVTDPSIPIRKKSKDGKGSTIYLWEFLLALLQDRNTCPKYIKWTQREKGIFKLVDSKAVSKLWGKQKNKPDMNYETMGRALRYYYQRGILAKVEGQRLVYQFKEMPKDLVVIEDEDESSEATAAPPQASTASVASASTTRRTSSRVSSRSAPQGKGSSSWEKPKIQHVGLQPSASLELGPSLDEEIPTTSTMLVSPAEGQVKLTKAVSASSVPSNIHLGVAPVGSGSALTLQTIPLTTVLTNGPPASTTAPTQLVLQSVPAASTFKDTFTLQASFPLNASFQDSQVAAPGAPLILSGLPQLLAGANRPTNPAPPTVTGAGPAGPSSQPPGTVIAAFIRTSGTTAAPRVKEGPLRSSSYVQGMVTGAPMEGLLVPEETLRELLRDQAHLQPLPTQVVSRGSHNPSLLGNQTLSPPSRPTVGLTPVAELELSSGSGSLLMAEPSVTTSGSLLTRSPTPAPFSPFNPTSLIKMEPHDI
# Method in brief: as §1
# ELK4 = molecular target: T9, ELK4 (Homo sapiens, UniProt P28324-2 1-405); conditions: protein: recombinant; tags: N-terminal GST; dsDNA, one strand shown
# T9 sequence: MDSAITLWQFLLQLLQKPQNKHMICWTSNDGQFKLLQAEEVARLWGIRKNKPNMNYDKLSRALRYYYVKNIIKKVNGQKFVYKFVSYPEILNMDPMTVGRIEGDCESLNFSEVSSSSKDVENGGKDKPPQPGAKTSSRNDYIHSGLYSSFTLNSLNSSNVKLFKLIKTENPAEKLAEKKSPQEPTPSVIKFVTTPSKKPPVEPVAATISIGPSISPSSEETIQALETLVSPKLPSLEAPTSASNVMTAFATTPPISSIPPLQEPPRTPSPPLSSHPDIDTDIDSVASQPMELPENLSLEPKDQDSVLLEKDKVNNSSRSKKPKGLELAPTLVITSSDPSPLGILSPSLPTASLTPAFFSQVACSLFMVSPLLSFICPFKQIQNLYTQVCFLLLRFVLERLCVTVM
# Method in brief: as §1
# ETV2 = molecular target: T10, ETV2 (Homo sapiens, UniProt O00321 1-342); conditions: protein: recombinant; tags: N-terminal GST; dsDNA, one strand shown
# T10 sequence: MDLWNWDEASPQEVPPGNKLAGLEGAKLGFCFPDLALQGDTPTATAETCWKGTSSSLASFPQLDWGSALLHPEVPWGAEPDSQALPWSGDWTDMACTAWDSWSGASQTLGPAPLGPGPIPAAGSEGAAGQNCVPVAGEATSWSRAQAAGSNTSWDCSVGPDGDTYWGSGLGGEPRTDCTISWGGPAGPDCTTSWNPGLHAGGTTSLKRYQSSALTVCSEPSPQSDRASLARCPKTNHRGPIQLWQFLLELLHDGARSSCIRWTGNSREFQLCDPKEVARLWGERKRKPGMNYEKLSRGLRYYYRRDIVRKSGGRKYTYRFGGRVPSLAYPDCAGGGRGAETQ
# Method in brief: as §1
# ELF3 = molecular target: T11, ELF3 (Homo sapiens, UniProt P78545 1-371); conditions: protein: recombinant; tags: N-terminal GST; dsDNA, one strand shown
# T11 sequence: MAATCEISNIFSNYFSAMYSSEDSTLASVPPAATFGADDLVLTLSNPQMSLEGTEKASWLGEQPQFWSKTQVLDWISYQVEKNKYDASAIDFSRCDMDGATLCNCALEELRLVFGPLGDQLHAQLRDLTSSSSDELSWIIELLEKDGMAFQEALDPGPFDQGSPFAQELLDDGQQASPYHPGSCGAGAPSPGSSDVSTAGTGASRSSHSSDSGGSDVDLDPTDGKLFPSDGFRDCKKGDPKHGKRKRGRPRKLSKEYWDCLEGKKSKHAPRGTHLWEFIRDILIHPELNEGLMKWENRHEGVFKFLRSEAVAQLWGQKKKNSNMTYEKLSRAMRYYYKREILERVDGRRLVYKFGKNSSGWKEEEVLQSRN
# Method in brief: as §1
# CRX = CRX (Homo sapiens, UniProt O43186 1-299); conditions: protein: recombinant; tags: N-terminal GST; dsDNA, one strand shown
# CRX, sequence (O43186 whole entry): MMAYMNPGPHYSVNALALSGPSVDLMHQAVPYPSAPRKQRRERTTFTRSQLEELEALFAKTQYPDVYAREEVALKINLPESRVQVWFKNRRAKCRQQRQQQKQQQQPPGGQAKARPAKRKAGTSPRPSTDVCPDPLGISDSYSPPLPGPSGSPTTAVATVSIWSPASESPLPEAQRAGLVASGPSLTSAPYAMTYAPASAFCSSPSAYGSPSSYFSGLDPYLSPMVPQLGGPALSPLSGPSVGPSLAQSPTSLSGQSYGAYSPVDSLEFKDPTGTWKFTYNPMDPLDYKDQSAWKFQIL
# Method in brief: as §1
# ETV1 = ETV1 (Homo sapiens, UniProt P50549 1-477); conditions: protein: recombinant; tags: N-terminal GST; dsDNA, one strand shown
# ETV1, sequence (P50549 whole entry): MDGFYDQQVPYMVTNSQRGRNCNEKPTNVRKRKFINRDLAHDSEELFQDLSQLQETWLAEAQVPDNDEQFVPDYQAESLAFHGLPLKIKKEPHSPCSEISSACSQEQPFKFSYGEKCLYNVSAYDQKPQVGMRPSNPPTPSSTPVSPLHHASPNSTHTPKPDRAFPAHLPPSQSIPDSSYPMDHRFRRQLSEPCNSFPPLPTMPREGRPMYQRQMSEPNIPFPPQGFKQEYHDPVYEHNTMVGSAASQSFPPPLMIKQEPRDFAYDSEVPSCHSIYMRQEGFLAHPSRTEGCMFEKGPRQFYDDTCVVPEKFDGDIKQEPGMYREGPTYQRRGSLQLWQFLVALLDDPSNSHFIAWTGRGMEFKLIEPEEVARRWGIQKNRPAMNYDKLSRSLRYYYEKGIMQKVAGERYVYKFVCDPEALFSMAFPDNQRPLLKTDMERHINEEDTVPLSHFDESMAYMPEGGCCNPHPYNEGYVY
# Method in brief: as §1
sequence,measurement,setting,value
TTAAGG,binding signal,FLI1,"1.14 fold enrichment (6-mer frequency, TF over GST control)"
same,binding signal,ELK1,"1.14 fold enrichment (6-mer frequency, TF over GST control)"
same,binding signal,GABPA,"1.2 fold enrichment (6-mer frequency, TF over GST control)"
same,binding signal,ERG,"1.18 fold enrichment (6-mer frequency, TF over GST control)"
same,binding signal,ELF1,"1.13 fold enrichment (6-mer frequency, TF over GST control)"
same,binding signal,EHF,"1.13 fold enrichment (6-mer frequency, TF over GST control)"
same,binding signal,SPI1,"1.26 fold enrichment (6-mer frequency, TF over GST control)"
same,binding signal,SPIB,"1.15 fold enrichment (6-mer frequency, TF over GST control)"
same,binding signal,ELK3,"1.06 fold enrichment (6-mer frequency, TF over GST control)"
same,binding signal,FEV,"1.16 fold enrichment (6-mer frequency, TF over GST control)"
same,binding signal,ETV5,"1.11 fold enrichment (6-mer frequency, TF over GST control)"
same,binding signal,HSF1,"1.67 fold enrichment (6-mer frequency, TF over GST control)"
same,binding signal,SPIC,"1.23 fold enrichment (6-mer frequency, TF over GST control)"
same,binding signal,ELF4,"1.14 fold enrichment (6-mer frequency, TF over GST control)"
same,binding signal,ELK4,"1.25 fold enrichment (6-mer frequency, TF over GST control)"
same,binding signal,ETV2,"1.23 fold enrichment (6-mer frequency, TF over GST control)"
same,binding signal,ELF3,"1.2 fold enrichment (6-mer frequency, TF over GST control)"
same,binding signal,CRX,"2.78 fold enrichment (6-mer frequency, TF over GST control)"
same,binding signal,ETV1,"1.15 fold enrichment (6-mer frequency, TF over GST control)"
